For 68 compounds, Potency and activity, negative = inhibition results are on record in PubChem BioAssay AID2546 (National Center for Advancing Translational Sciences (NCATS), 2010).

Out of some 310,000 compounds screened, about 11,000 (3.5%) were called active. Entries that show only a call come without a potency. Roughly 8% stayed inconclusive and do not appear here. Calls come from the whole dose curve; as a rule, active = well fitted inhibition curve with a large enough effect; inconclusive = small, poorly fitted or top-dose-only effect, or effect the other way; inactive = flat fitted curve, though single readings scatter. Only a selection was taken, and actives are over-represented in it overall.
Potency is the fitted concentration of half-maximal effect.

The nature of this test: VP16 counterscreen qHTS for inhibitors of ROR gamma transcriptional activity.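 Note: Gal4-VP16 expression switched on by copper sulfate through the metallothionein promoter; nearly all actives have a fitted effect of over 50% in size.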 The note with it: Drosophila S2 Gal4-VP16 UAS-luciferase, luminescence, 20 h; series mostly up to 53.6 µM. The source says:
NIH Molecular Libraries Probe Production Network [MLPCN]
NIH Chemical Genomics Center [NCGC]
Assay Provider: Dan Littman, New York University
The retinoic acid-related orphan receptor (ROR) gamma is a transcription factor that has a central role in the differentiation of Th17 cells, a subset of T helper cells that secrete the inflammatory cytokines IL-17, IL-17F, and IL-22. Th17 cells have been implicated in graft versus host disease, autoimmune disease and asthma. ROR gamma is induced in naive T helper cells in the presence of TGF-beta combined with IL-6, IL-21, or IL-23, and thereafter directs the expression of the Th17 lineage cytokines. To identify nonspecific inhibitors, a Drosophila Schneider cell line was stably transfected with two vectors: a gene expressing a fusion of the Gal4 DNA binding domain and VP16 transactivation domain under the control of the metallothionine promoter and a Photinus luciferase reporter regulated by the Gal4 binding site enhancer, UAS. […] Small molecule inhibitors that inhibit components common to the RORgt and VP16 assays, such as the Gal4 DNA binding domain or the UAS luciferase reporter, will be active in both assays and thus scored as nonspecific.
For screening, 600 cells in 4 uL/well were dispensed into white solid 1536-well plates (Grenier) using a solenoid-based dispenser. Following transfer of 23 nL compound or DMSO vehicle by a pin tool, the plates were incubated 1 hr at ambient temperature, and 1 uL/well copper sulfate (700 uM final concentration) was added. The plates were centrifuged 15 s at 1000 RPM and incubated 20 hr at ambient temperature. After addition of 1.5 uL Photinus luciferase detection reagent, the plates were incubated 10 min at ambient temperature and then read by a ViewLux (Perkin Elmer) to detect luminescence.
A general note: Counterscreens check selectivity or assay interference.
Regarding `COC(=O)c1cc(NC(=O)c2cccnc2)ccc1N1CCOCC1`, the Potency result is “inactive”. The same measure, in the same setting: with `O=C(CN(Cc1ccc(Br)cc1)S(=O)(=O)c1ccccc1)NCc1ccncc1` the entry was “inactive”; with `CC(=O)Oc1c2c(c3c(c1CC=C(C)C)O[C@@]14C(=CC5CC1C(C)(C)OC4(C/C=C(\C)C(=O)O)C5=O)C3=O)OC(C)(CCC=C(C)C)C=C2` (stereo partly drawn), 5.62 µM (active).

On to `CC1CN/C(=C\C(=O)c2ccc(Br)cc2)C(=O)N1` (stereo not drawn), for which the Potency was 11.2 µM (active). For the compound `CC(=O)Nc1ccc(-c2nc3ccccc3o2)cc1`, the Potency entry was “inactive”. For the compound `COc1ccc(CCn2c(-c3ccco3)nc3nc4ccccc4nc32)cc1OC`, the Potency result is “inactive”.

Turning to `CCOc1ccc(/C=N/NC(N)=S)cc1`, the Potency was 10 µM (active). For the compound `CCC1(CC)NC(=O)N(Cc2nc3ccccc3s2)C1=O`, the Potency is 3.55 µM (active). On to `Cc1ccc(NC(=O)C2CCCN2S(=O)(=O)c2cccc3cccnc23)c(C)c1` (stereo not drawn), for which the Potency entry is “inactive”.

With `COc1ccc(-c2nc(N)ncc2-c2ccc(Cl)cc2)c(O)c1`, the Potency entry is “inactive”. For `O=C(NNC(=S)NC1CCCCC1)c1ccccc1Cl`, the activity, negative = inhibition is -4.51% [at 10 µM] (inactive). On to `CC(C)OCCCNc1ncnc2c1[nH]c1ccc(F)cc12`, for which the Potency is 2.82 µM (active). On to `CCOC(=O)c1c(NC(=S)NC)sc2c1CCCC2`, for which the Potency is 1.41 µM (active). As for `COc1ccc(CNC(=O)Cc2ccc(-c3ccccc3)cc2)cc1OC`, the Potency result was “inactive”. With `CCOc1cc2[nH]c(=S)n(Cc3ccc(C(=O)N4CCN(C)CC4)cc3)c(=O)c2cc1OCC`, the Potency result was “inactive”.

`Cn1c(=O)c2c(nc(NCCc3ccccc3)n2Cc2ccccc2)n(C)c1=O`: the Potency was 6.31 µM (active).

Take `O=C(CCc1nnc2ccc(NCc3ccccc3Cl)nn12)NCC1CCN(C2CCCC2)C1` (stereo not drawn): the Potency result was “inactive”. With `CCOC(=O)c1ccc(NC(=O)c2cccnc2)cc1`, the Potency entry was “inactive”. Same read-out and setting: the figure for `C/C(=N\NC(=O)c1ccccc1F)c1ccccn1` is 1.12 µM (active); for `O=C(CN1CCN(C(=O)C2CCCO2)CC1)Nc1c(Cl)cccc1Cl` (stereo not drawn) it is “inactive”; for `CC(C)c1c(C(=O)N/N=C/c2ccc(-c3ccccc3)cc2)nnn1-c1nonc1N` it is “inactive”. `CC(=O)N1c2ccc(S(=O)(=O)N3CCC(C(=O)NCc4ccc(F)cc4)CC3)cc2CC1C` (stereo not drawn): the Potency entry is “inactive”.

As for `S=C(Nc1ccc(Br)cc1)NC1CCN(Cc2ccccc2)CC1`, the Potency is 15.8 µM (active). For the compound `CCc1nnc(NC(=O)C2CCCN2S(=O)(=O)c2ccccc2)s1` (stereo not drawn), the Potency entry was “inactive”.

Turning to `COc1cc(C(=O)N[C@@H](C)C(=O)NCc2ccco2)cc(OC)c1OC`, the Potency entry was “inactive”. In the case of `COc1cccc(N(CC(=O)NCCSc2ccccn2)S(C)(=O)=O)c1`, the Potency result is “inactive”. Take `CCCCn1c(=S)[nH]c2ccccc2c1=O`: the Potency was 5.01 µM (active). Take `COc1ccc(NC(=O)CN2C(=O)COc3ccc(S(=O)(=O)N4CCOCC4)cc32)cc1`: the Potency entry was “inactive”. On to `CC(Oc1ccc(Cl)cc1Cl)C(=O)/C=C/N(C)C` (stereo not drawn), for which the Potency entry is “inactive”. Still for that read-out and setting: the figure for `FC(F)(F)c1nc2ccccc2nc1N/N=C/c1ccc(Cl)cc1` is 10 µM (active); for `Cc1ccc(CSCC(N)C(=O)O)cc1` (stereo not drawn) it is “inactive”; for `CCC(C)c1ccccc1NC(=O)CN(C)CC(=O)Nc1ccccc1SC` (stereo not drawn) it is “inactive”. For `Cc1cnc(C(=O)Oc2cccc(Cl)c2Cl)cn1`, the Potency entry is “inactive”. With `CCOc1ccc(NC(=O)CCC(=O)N/N=C/c2ccc([N+](=O)[O-])s2)cc1`, the Potency result was “inactive”. In the case of `COc1ccc(C/C(N)=N/OC(=O)c2ccco2)cc1OC`, the Potency entry is “inactive”. Turning to `Cc1occc1C(=O)Nc1nnc(C2CCCCC2)s1`, the Potency entry is “inactive”.

On to `COc1cccc(OC)c1C(=O)NC(=S)Nc1ccc(N2CCOCC2)c(Cl)c1`, for which the Potency result was “inactive”. For the compound `O=C(Nc1ccc(S(=O)(=O)Nc2ncccn2)cc1)C12CC3CC(CC(C3)C1)C2`, the Potency entry was “inactive”. In the case of `COc1ccc(-n2ncc3c2CC(C)(C)CC3NC(=O)CCc2c(C)noc2C)cc1` (stereo not drawn), the Potency result was “inactive”. With `CCC(=O)N1c2ccc(S(=O)(=O)NCc3ccco3)cc2CC1C` (stereo not drawn), the Potency result was “inactive”. Regarding `O=C(Nc1cccc(-c2cscn2)c1)C1CCN(Cc2ccsc2)CC1`, the Potency entry is “inactive”. In the case of `CN(C)c1ccc(-c2nnc(-c3cccnc3)o2)cc1`, the Potency entry is “inactive”.

As to `Cc1ccn2c(=O)c(C(=O)NCCC3=CCCCC3)c(O)nc2c1`, the Potency entry was “inactive”. As for `Cc1ccc(Cn2c(NC(=O)c3ccco3)nc3ccccc32)cc1`, the Potency is 1.58 µM (active). In the case of `CC(=O)Nc1cccc(NC(=O)c2c(-c3ccccc3)noc2C)c1`, the Potency result was “inactive”. For `O=C1N/C(=N\N=C\c2ccco2)SC1Cc1ccc(F)cc1` (stereo not drawn), the Potency is 4.47 µM (active). As for `COc1ccc(C2NC(=O)c3ccccc3N2)cc1` (stereo not drawn), the Potency result was “inactive”. Same read-out and setting: with `COc1cc(CN2CCC(n3nccc3NC(=O)CCCc3ccccc3)CC2)ccc1O` the entry was “inactive”; with `O=C(COc1ccccc1Cl)N1CCCCCCC1`, “inactive”; with `CCCC(=O)N(CCc1ccccc1)Cc1nc2ccccc2c(=O)[nH]1`, “inactive”.

For `COCc1ccc(CN2CCC(Oc3ccc(C(=O)NCc4ccccn4)cc3)CC2)o1`, the Potency result is “inactive”. For `Cc1ccc(-c2cnc(NC(=O)CCC(=O)N(C)Cc3ccccc3)n2C)cc1`, the Potency is 4.47 µM (active). As to `Cc1cccc(C(=O)NNC(=O)c2cccc([N+](=O)[O-])c2)c1`, the Potency entry is “inactive”. Turning to `COc1ccc(CC(=O)N[C@@H](CCSC)c2nc3ccccc3[nH]2)cc1`, the Potency result is “inactive”. As for `Cc1ccc(C(=O)COC(=O)CCN2C(=O)C3C4CCC(C4)C3C2=O)cc1C` (stereo not drawn), the Potency result is “inactive”. Regarding `Nc1ccc(Oc2ccc(Cl)cc2)cc1`, the Potency entry is “inactive”. Turning to `CN1C(=O)/C(=C/c2ccc(C(=O)NC3CCCC3)cc2)Oc2ccccc21`, the Potency result was “inactive”. With `C=CCn1cc(Cl)cc(C(=O)Nc2ccccc2)c1=O`, the Potency entry is “inactive”. With `C#CCOc1ccc(/C=C2/C(=O)ON=C2C)cc1OCC`, the Potency result is “inactive”. For the compound `Cc1ccc(C(C)C)cc1OCC(=O)Nc1ccccc1N1CCCC1`, the Potency entry was “inactive”.

For the compound `C/C(CC(=O)Nc1ccc(N(C)C)cc1)=N\NC(=O)c1ccccc1F`, the Potency result is “inactive”. In the case of `C=CCNC(=S)NNC(=O)COc1c(Cl)cc(Cl)cc1Cl`, the Potency is 1.58 µM (active). Consider `COc1ccc(NS(=O)(=O)c2ccc(Oc3c(C#N)cccc3C#N)cc2)cc1`, for which the Potency was 3.98 µM (active). As for `CCOc1cc(C2/C(=C(/O)c3ccc(S(=O)(=O)N4CCCCC4)cc3)C(=O)C(=O)N2CCOC)ccc1O` (stereo not drawn), the Potency result was “inactive”.

In the case of `O=C(O)c1cccc(NC(=S)N/N=C/c2c[nH]c3ccccc23)c1`, the Potency result is “inactive”.

As for `CCOC(=O)c1ccc(NC(=O)Cc2cccs2)cc1`, the Potency result is “inactive”.

In the case of `CCCc1cc(=O)oc2cc(OCC(=O)Nc3ccc(CN4CCOCC4)cc3)c(Cl)cc12`, the Potency result is “inactive”. Consider `COc1ccc(CNC(=O)CCCn2nc(C)c([N+](=O)[O-])c2C)cc1`, for which the Potency result is “inactive”.
